According to PubChem BioAssay:
The source made the active and inactive calls.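 How the source made its calls: active means fluorescence ratio normalized to control raised more than 50% in primary screen plus both repeat runs; inactive means the rest.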

Test system: TRPC4 beta (transient receptor potential cation channel C4), mouse
Assay: activators of mouse TRPC4 channel, confirmation, cell-based, Fluo4 calcium, HEK293 TRPC4beta/mu-opioid, duplicates, 10 µM (AID 2426);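 on activation: percent rise of integrated ratio over buffer wells lacking compound which define 0%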
Conditions: Fluo4 calcium fluorescence, at 10 µM; active compounds read high

**Q.** With `NC1=NC2(CCN(Cc3ccccc3)CC2)n2c(nc3ccccc32)N1` as the compound, how does the activation read?
**A.** The activation was 54% (active).

**Q.** With `COc1ccc(CN2CCC(N(CCc3ccccc3)Cc3ccccc3)CC2)c(OC)c1` as the compound, how does the activation read?
**A.** The activation was 95% (active).

**Q.** With `CCc1ccc(C(=O)c2cnc3ccc(OC)cc3c2N2CCN(CC)CC2)cc1` as the compound, how does the activation read?
**A.** The activation was 283% (active).

**Q.** `S=C(NCCc1cnc[nH]1)NC1CCCC1` was tested. Which activation did it give?
**A.** The activation was 220% (active).

**Q.** For `O=C(NCc1ccccc1)C1=C[C@H](c2ccccc2)C[C@H](OCc2ccc(CO)cc2)O1`, which activation is on record?
**A.** The activation was 300% (active).

**Q.** For `Cc1ccc(OCC(=O)N(C)CCc2ccccn2)cc1`, which activation is on record?
**A.** Its activation is 133% (active).

**Q.** `CC(C)(C)C(=O)/C=c1\s/c(=C\c2ccc(-c3ccc([N+](=O)[O-])cc3)o2)c(=O)n1CC(=O)NC(N)=O` was tested. Which activation did it give?
**A.** Its activation is 63% (active).

**Q.** With `NC(=O)C1CCCN(CCc2ccccc2)C1` (centres undefined) as the compound, how does the activation read?
**A.** The activation was 157% (active).

**Q.** How did the activation turn out when `Cc1cc2nc3s/c(=C/c4ccc(-c5ccccc5C(=O)O)o4)c(=O)n3c2cc1C` was run?
**A.** The activation was 177% (active).

**Q.** How did the activation turn out when `COc1ccc(CNCc2cn(-c3cccc(F)c3)nc2-c2ccc(C)o2)cc1` was run?
**A.** Its activation is 156% (active).

**Q.** Which activation does the source give for `CN(C)C(CNc1ccc(C(F)(F)F)cn1)c1ccccc1` (centres undefined) here?
**A.** Its activation is 135% (active).

**Q.** Which activation does the source give for `CN(C)C(CNC(=O)c1cccc(S(=O)(=O)N(C)C)c1)c1ccccc1` (centres undefined) here?
**A.** Its activation is 84% (active).

**Q.** Which activation does the source give for `CCCc1c(O)nc(SCCN(CC)CC)[nH]c1=O` here?
**A.** Its activation is 179% (active).

**Q.** `CCC(=O)N1CCc2cc(Br)cc(S(=O)(=O)NCCCN(CC)Cc3ccccc3)c21` was tested. Which activation did it give?
**A.** The activation was 126% (active).

**Q.** Which activation does the source give for `Cc1ccc(Cn2c(SCCN3CCCCC3)nc3c2c(=O)n(C)c(=O)n3C)cc1` here?
**A.** Its activation is 114% (active).

**Q.** For `O=C(O)C1C2C=CC(C2)C1C(=O)N1CCN(C/C=C/c2ccccc2)CC1` (centres undefined), which activation is on record?
**A.** The activation was 71% (active).

**Q.** With `COc1ccc(C)c(NC(=O)NCCc2cnc[nH]2)c1` as the compound, how does the activation read?
**A.** The activation was 152% (active).

**Q.** How did the outcome turn out when `OCCC1CN(Cc2ccccc2-c2ccco2)CCN1Cc1ccccc1` (centres undefined) was run?
**A.** The outcome was “inactive”.

**Q.** For `COc1ccc(CCN(C)C(=O)C2CCCN(C3CCN(Cc4ccccc4)CC3)C2)cc1OC` (centres undefined), which activation is on record?
**A.** The activation was 143% (active).

**Q.** Which activation does the source give for `CCOc1ccc(S(=O)(=O)Nc2cccc(C(=O)NCC(c3ccccc3)N(C)C)c2)cc1` (centres undefined) here?
**A.** Its activation is 255% (active).

**Q.** `Cc1cc(C)cc(NC(=S)N2CCN(c3ncc(C(F)(F)F)cc3Cl)CC2)c1` was tested. Which activation did it give?
**A.** The activation was 105% (active).

**Q.** With `COc1ccc(C(CNC(=O)c2cccc(Br)c2)N2CCCC2)cc1` (centres undefined) as the compound, how does the outcome read?
**A.** Its outcome is “inactive”.

**Q.** For `CC(C)n1cnc2c(N(C)c3ccccc3)nc(N(CCN(C)C)Cc3ccccc3)nc21`, which outcome is on record?
**A.** Its outcome is “inactive”.

**Q.** `Cc1cccn2c(CNCCc3ccccn3)c(C(=O)N3CCOCC3)nc12` was tested. Which activation did it give?
**A.** The activation was 184% (active).

**Q.** For `Cc1ccc(C)c(-n2cc(CNCCCn3cccn3)c(-c3ccccc3)n2)c1`, which activation is on record?
**A.** Its activation is 288% (active).

**Q.** `Cc1csc2c(N3CCN(C(=O)Nc4ccc(OC(F)(F)F)cc4)CC3)ncnc12` was tested. Which activation did it give?
**A.** The activation was 75% (active).

**Q.** With `CN(CCc1ccccn1)C(=S)Nc1cccc(S(=O)(=O)N(C)C)c1` as the compound, how does the activation read?
**A.** The activation was 111% (active).

**Q.** With `Cc1ccc(NC(=S)NC2CC3CCC(C2)N3Cc2ccco2)c(C)c1` (centres undefined) as the compound, how does the activation read?
**A.** The activation was 116% (active).

**Q.** `COc1cc2c(cc1OC)C(C)N(C(=O)C(NC(=O)c1ccccc1)C(C)C)CC2` (centres undefined) was tested. Which activation did it give?
**A.** The activation was 130% (active).

**Q.** With `O=C(NC1CC1)C1=C[C@H](c2csc3ccccc23)C[C@H](OCc2ccc(CO)cc2)O1` as the compound, how does the outcome read?
**A.** The outcome was “inactive”.

**Q.** Which activation does the source give for `Clc1ccc2nc(N3CCNCC3)nc(-c3ccccc3)c2c1` here?
**A.** Its activation is 74% (active).

**Q.** How did the activation turn out when `COc1ccc(C(CNC(=O)/C=C/c2c(Cl)nc3ccccn23)N(C)C)cc1` (centres undefined) was run?
**A.** Its activation is 268% (active).

**Q.** For `CC(=O)n1cc([C@H]2C=C(C(=O)NCc3ccccc3)O[C@@H](OCc3ccc(CO)cc3)C2)c2ccccc21`, which outcome is on record?
**A.** Its outcome is “inactive”.

**Q.** With `CCCn1ncc(CN2CCC(n3nccc3NC(=O)CCc3ccccc3)CC2)c1C` as the compound, how does the activation read?
**A.** Its activation is 132% (active).

**Q.** For `CC(=O)NC(CC(=O)NCC(c1ccco1)N(C)C)c1ccccc1` (centres undefined), which activation is on record?
**A.** The activation was 98% (active).

**Q.** Which outcome does the source give for `COc1ccc(C(=O)NNC(=S)NC(=O)c2cccs2)cc1` here?
**A.** Its outcome is “inactive”.

**Q.** With `COCCn1nnnc1C(c1cc2ccc(OC)cc2[nH]c1=O)N1CCN(C2CCCCC2)CC1` (centres undefined) as the compound, how does the activation read?
**A.** Its activation is 133% (active).

**Q.** How did the outcome turn out when `O=C(c1sc2ccccc2c1Cl)N(Cc1ccccc1)C1CCS(=O)(=O)C1` (centres undefined) was run?
**A.** Its outcome is “inactive”.

**Q.** Which activation does the source give for `O=c1c(Cc2ccc(F)cc2)c(O)ccn1CCc1cnc[nH]1` here?
**A.** The activation was 112% (active).
